PubChem BioAssay AID1852 (Sanford-Burnham Center for Chemical Genomics, 2009)
In all, about 2,500 compounds went through this assay and about 1,100 (44%) were called active. So high a share suggests a set chosen from earlier hits. Some of the results follow. Unmarked numbers belong to inactive results.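 The calls were made as follows: active = inhibition above 50% at 4 µM in the single-point screen; inactive = inhibition of 50% or less.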

test: TNF-a-driven NF-kB reporter inhibitors, primary screen, selectivity assay for NOD1/NOD2 signaling inhibitor project, cell-based, HEK293T NF-kB-Luc, luminescence (AID 1852); settings: TNF-a induced, 14 h, at 4 µM, hits give high values

SMILES | inhibition
CC(C)C(=O)N1CCN(c2ccc(NC(=O)c3ccc4c(c3)OCCO4)cc2Cl)CC1 | 80.5% (active)
CCOC(=O)c1sc(NC(=O)CSc2n[nH]c(-c3ccccc3)n2)c(C#N)c1C | 38.1%
COc1ccc(OC)c(NC(=O)CSc2ncnc3c2cnn3-c2ccccc2Cl)c1 | 36.9%
Brc1ccc2ncnc(NCc3cccnc3)c2c1 | 65.2% (active)
O=C(COc1cccc2ccccc12)Nc1ccc(Cl)cc1C(=O)O | -62.6%
CN(C(=O)C(C)(C)C)c1ccc(OCC(=O)N2CCc3ccccc3C2)cc1 | 41.9%
COc1cc(OC)c(N(C)S(=O)(=O)c2cccc(C(=O)OCC(=O)c3c[nH]c4ccccc34)c2)cc1Cl | 92.4% (active)
COc1cccc(C(=O)c2sc(NC(C)C)nc2N)c1 | 41.4%
Cn1c(SCC(=O)N2CCCc3ccccc32)nc2ccccc2c1=O | 43.4%
Cc1ccc(CN2CCN(C(=O)c3cccc4ccccc34)CC2)cc1 | 12.3%
CCOC(=O)N1CCN(C(=O)c2ccc([N+](=O)[O-])cc2Cl)CC1 | 43%
CCOc1ccc(NS(=O)(=O)c2ccc3[nH]c(=O)[nH]c3c2)cc1 | 88.5% (active)
COc1cccc(C(NC(C)=O)c2ccc3cccnc3c2O)c1 (stereo unspecified) | 57.3% (active)
Cc1ccc(S(=O)(=O)Nc2ccc(O)c3ccccc23)c(C)c1 | 92.3% (active)
N=C1S/C(=C\c2ccc(-c3cccc(Cl)c3)o2)C(=O)N1c1nccs1 | 108% (active)
COc1cc(/C=C2/CCC/C(=C\c3cc(O)c(OC)c(Cl)c3)C2=O)cc(Cl)c1O | 108% (active)
c1ccc(-c2csc(Nc3ccc4c(c3)OCCO4)n2)cc1 | -211%
Cc1ccc(-n2nc3c(=O)n(CC(=O)NC(C)CCc4ccccc4)nc(C)c3c2C)cc1 (stereo unspecified) | 50% (active)
Cc1ccc(S(=O)(=O)CC#CCOC(=O)c2ccc([N+](=O)[O-])cc2)cc1 | 91.4% (active)
O=S(=O)(Nc1nc2ccccc2nc1Cl)c1ccc(Br)cc1 | 20.8%
COc1ccc(C(C(=O)NC2CCCCC2)N(C(=O)CCl)c2cccc(Cl)c2)cc1 (stereo unspecified) | 60.8% (active)
O=C(Nc1ccc(Cc2ccncc2)cc1)c1ccc(S(=O)(=O)N2CCCC2)cc1 | 50.3% (active)
COc1ccc(C(=O)N/N=C(\C)c2ccccn2)cc1OC | 106% (active)

SMILES | inhibition
CCCCCn1c(=O)[nH]c2cc(C(=O)N3CCN(Cc4ccc5c(c4)OCO5)CC3)ccc2c1=O | 34.6%
CSc1nnc(NC(=O)c2nc(S(=O)(=O)Cc3ccc(C)cc3)ncc2Cl)s1 | 98.9% (active)
O=C(Nc1ccc(S(=O)(=O)N2CCCCC2)cc1)c1ccc(CN2CCOCC2)cc1 | 73.2% (active)
CC1CCCCN1c1ncnc(N)c1[N+](=O)[O-] (stereo unspecified) | 59.2% (active)
COc1ccc(Br)cc1/C=C/C(=O)c1ccc(NC(C)=O)cc1 | 94.8% (active)
S=C(N/N=C/c1ccc2ncccc2c1)Nc1cccnc1 | 29.3%
CC1=Nc2ccccc2/C1=C/c1sc(=N)n(-c2nccs2)c1O | 99.2% (active)
N#Cc1ccc(Cl)cc1NC(=O)CSc1nc2nc(-c3cccs3)cc(C(F)(F)F)c2c(=O)[nH]1 | 46.8%
Cc1[nH]n(-c2ccccc2)c(=O)c1/C=N/NC(=O)c1cccc(F)c1 | -0.8%
Cc1cc(F)ccc1S(=O)(=O)Nc1ccccc1C(=O)Nc1ccccc1-c1nc2ccccc2[nH]1 | 1.4%
Cc1ccc(C)c(OCc2cc(C(=O)NC3CCN(Cc4ccccc4)CC3)no2)c1 | 22.7%
O=S(=O)(Nc1cccc(-c2cn3cccnc3n2)c1)c1ccc(-c2ccccc2)cc1 | 20.8%
COc1ccc(NC(=O)c2cccc(S(=O)(=O)Nc3ccc(Br)cc3)c2)cn1 | 23.8%
O=C1NC(=O)/C(=C\c2ccccc2Oc2ccc(F)c(F)c2)S1 | 55.7% (active)
COc1ccc(C)cc1NC(=O)CSc1ccc(-c2sc(C)nc2C)nn1 | 21.8%
Nc1nonc1-n1nnc(C(=O)N/N=C/c2cc(Br)ccc2O)c1CNc1ccccc1 | 56.5% (active)
CCOC(=O)/C=C/C(=O)Nc1ccc(S(=O)(=O)N(C)c2ccccc2)cc1 | -15.6%
Cc1ccccc1N(Cc1cc(=O)[nH]c2ccccc12)C(=O)CCl | 105% (active)
CCN(CC)S(=O)(=O)c1cccc(-n2c(O)c(C=Nc3ccccc3C(=O)O)c3ccccc3c2=O)c1 | 70.1% (active)
O=C(Nc1ccc(Cl)c(Cl)c1)Nc1ccc(Br)cc1F | 106% (active)
CCOc1ccc(NC(=O)c2ccccc2NS(=O)(=O)c2ccc(F)cc2)c([N+](=O)[O-])c1 | 11.5%
Cc1ccnc(NC(=O)Cc2ccc(-c3ccccc3)cc2)c1 | 48.8%
Cc1cccc(-n2ncc3c2CCCC3NC(=O)C2(C(N)=O)CC2)c1C (stereo unspecified) | 29.3%

SMILES | inhibition
CCCCCCCn1ccc(=N)cc1 | 20.9%
Cn1cccc1-c1cc(C(=O)N/N=C/c2cc(Br)ccc2O)[nH]n1 | 60.4% (active)
O=C(NCc1ccccc1)C1CCCN1S(=O)(=O)c1ccc(F)cc1 (stereo unspecified) | 21.4%
Cc1cc(-c2n[nH]c(=S)n2/N=C/C(Br)=C/c2ccccc2)n[nH]1 | 23.7%
Cc1ccc(C(=O)NC(=C(Cl)Cl)S(=O)(=O)c2ccc(Cl)cc2)cc1 | 63.9% (active)
CCc1c(C)sc2nc(C(C)C)nc(SCC(=O)N3CCc4ccccc4C3)c12 | 53.6% (active)
Cc1nc([N+](=O)[O-])c(Br)n1Cc1ccc(Cl)c(Cl)c1 | 7.2%
O=C1C=C(Nc2ccccc2O)c2ccccc2C1=O | 38.6%
COc1ccccc1N1CCN(C(=O)C2CCCN(S(=O)(=O)c3ccc4c(c3)oc(=O)n4C)C2)CC1 (stereo unspecified) | 19.5%
COC(=O)c1ccc2c(c1)C(C)(C)C(/C=C/c1ccccc1O)=[N+]2C | -7.6%
O=C(Nc1ccc(S(=O)(=O)N2CCOCC2)cc1)c1ccc(CN2CCc3ccccc3C2)cc1 | 65.5% (active)
CC1=CCCC(C)(C)C1/C=C/C(C)=N/NC(=O)c1ccncc1 (stereo unspecified) | 59.7% (active)
CC(=O)c1c(C)[nH]c(C(=O)COC(=O)c2cccc(S(=O)(=O)N(C)c3ccccc3)c2)c1C | 84.9% (active)
COc1cccc(/C=C/c2ccc3cccc(O)c3n2)c1OC | -20%
Cc1ccc(OCc2cc(C(=O)NC3CCCCC3)no2)cn1 | 46%
COc1ccc2[nH]cc(C(=O)CCl)c2c1 | 102% (active)
CCOC(=O)c1c(C)[nH]c(C(=O)OCC(=O)N2CCN(S(=O)(=O)c3ccccc3)CC2)c1C | 0%
O=C(Nc1nc(-c2ccccn2)cs1)c1cc(Cl)ccc1[N+](=O)[O-] | 105% (active)
CCCCCCc1cc2cc(-c3nnc(-c4cc(OC)c(OC)c(OC)c4)o3)c(=O)oc2cc1O | 69.4% (active)
CCc1ccccc1OCC(=O)Nc1nc(-c2cccnc2)cs1 | 15.7%
Cc1ccccc1C(=O)Nc1ccc(-c2nc3ccc(C(=O)c4ccccc4)cc3[nH]2)cc1 | 38.3%
CSc1ncccc1C(=O)N1CCN(S(=O)(=O)c2cc(C)ccc2C)CC1 | -21.1%
O=[N+]([O-])c1cc(Br)c(O)c(/C=N/Nc2nc3ccccc3s2)c1 | 79.2% (active)

SMILES | inhibition
CCOc1ccc(NC(=O)Nc2nc(SCC)ns2)cc1 | 12.2%
CC(=O)c1c(C)[nH]c(C(=O)OCC(=O)Nc2ccc(C)cc2[N+](=O)[O-])c1C | 79.4% (active)
CC(=O)c1cccc(NC(=O)/C=C/c2ccc([N+](=O)[O-])s2)c1 | 99.5% (active)
CSc1cccc(NS(=O)(=O)c2ccc(-c3coc(C)n3)cc2)c1 | 24.6%
Cc1ccc(CNc2ncnc(N)c2[N+](=O)[O-])cc1 | 36.2%
CCOC(=O)COc1ccc2ccccc2c1/C=C/[N+](=O)[O-] | 27.3%
c1ccc(CC2CCN(c3ncnc4sccc34)CC2)cc1 | 42.7%
O=C(c1cn(-c2ccccc2)nc1-c1ccccc1)n1nnc2ccccc21 | 27.6%
O=C(CCS(=O)(=O)c1ccccc1)Nc1cccc(-c2nc3ccccc3s2)c1 | 59.9% (active)
NC(=O)c1c(NC(=O)c2ccc([N+](=O)[O-])o2)sc2c1CCCC2 | -24.9%
COC(=O)c1ccc2c(c1)C(C)(C)C(/C=C/c1ccc(O)cc1)=[N+]2C | 60.8% (active)
COC(=O)c1ccc2c(c1O)C(=O)c1ccccc1C2=O | -53.2%
CCOc1ccc(NS(=O)(=O)c2cc(Cl)ccc2OC)cc1 | 10.6%
CC(=O)Nc1nnc(S(=O)(=O)N2CCN(c3ccc(Cl)cc3[N+](=O)[O-])CC2)s1 | -2.9%
COc1ccc(N(C(=O)CCl)C(C(=O)NCCc2ccccc2)c2cccs2)cc1 (stereo unspecified) | 60.3% (active)
COc1cc(/C=C2\C(=N)N3N=C(S(C)(=O)=O)SC3=NC2=O)ccc1OCCOc1ccc(C)cc1 | -39.5%
O=C(Nc1nnc(-c2ccc(Cl)s2)o1)C1CC1 | -5.5%
NC(=O)c1cc2ccncc2c2ccccc12 | 90.8% (active)
Cc1ccc(C)c(S(=O)(=O)/N=C2\C=C(NS(=O)(=O)c3ccccc3)C(=O)c3ccccc32)c1 | 102% (active)
Cc1ccc(C(=O)Nc2sc(C)c(-c3ccccc3)c2C(N)=O)cc1[N+](=O)[O-] | -277%
O=[N+]([O-])c1ccc2ncnc(N3CCN(Cc4ccc5c(c4)OCO5)CC3)c2c1 | 97.2% (active)
C[C@@H](C(=O)NCCc1ccccc1)N1C(=O)N2CCc3c([nH]c4ccccc34)[C@@]2(C)C1=O | 38.1%
